In paper PMC7862700, “An all-to-all approach to the identification of sequence-specific readers for epigenetic DNA modifications on cytosine”:

How the values were obtained:
Assay in all cases: DAPPL (digital affinity profiling via proximity ligation, sequencing); 10 mM Tris-HCl pH 7.5, 50 mM NaCl, 1 mM DTT, 4% glycerol, room temperature, 30 min; GST-TFs on glutathione beads, 16-mer random dsDNA library, 0.1% formaldehyde crosslink after washing; high values mean tight binding
[1] = biological target: T1, FLI1 (Homo sapiens, UniProt Q01543 1-452); settings: protein: recombinant; tags: N-terminal GST; dsDNA, one strand shown
T1 sequence: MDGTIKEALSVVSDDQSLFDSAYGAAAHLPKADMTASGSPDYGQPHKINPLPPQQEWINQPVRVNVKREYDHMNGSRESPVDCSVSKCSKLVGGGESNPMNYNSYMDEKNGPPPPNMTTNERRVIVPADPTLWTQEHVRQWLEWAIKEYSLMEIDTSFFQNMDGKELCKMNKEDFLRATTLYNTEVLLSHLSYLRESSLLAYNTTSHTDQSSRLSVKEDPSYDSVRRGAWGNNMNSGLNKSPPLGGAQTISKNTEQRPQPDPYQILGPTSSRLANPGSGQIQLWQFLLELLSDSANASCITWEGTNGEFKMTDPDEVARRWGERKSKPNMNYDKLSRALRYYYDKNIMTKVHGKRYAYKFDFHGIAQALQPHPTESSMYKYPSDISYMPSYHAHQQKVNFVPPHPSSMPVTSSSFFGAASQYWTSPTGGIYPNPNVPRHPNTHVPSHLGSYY
Summary of the method: (§1)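 GST fusions of human transcription factors were expressed in yeast and captured with glutathione beads. Once given DNA barcodes and pooled alongside a tag-only sample, they were incubated for 30 min at room temperature with 200 nmole of a random double-stranded 16-mer DNA library in Tris/NaCl/DTT/glycerol buffer, then washed, crosslinked (0.1% formaldehyde), proximity-ligated, PCR-amplified and sequenced on an Illumina NextSeq500. The binding signal of each hexamer is its read frequency for a factor divided by its frequency for the tag-only sample.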

[2] = biological target: T2, ELK1 (Homo sapiens, UniProt P19419 1-428); settings: protein: recombinant; tags: N-terminal GST; dsDNA, one strand shown
T2 sequence: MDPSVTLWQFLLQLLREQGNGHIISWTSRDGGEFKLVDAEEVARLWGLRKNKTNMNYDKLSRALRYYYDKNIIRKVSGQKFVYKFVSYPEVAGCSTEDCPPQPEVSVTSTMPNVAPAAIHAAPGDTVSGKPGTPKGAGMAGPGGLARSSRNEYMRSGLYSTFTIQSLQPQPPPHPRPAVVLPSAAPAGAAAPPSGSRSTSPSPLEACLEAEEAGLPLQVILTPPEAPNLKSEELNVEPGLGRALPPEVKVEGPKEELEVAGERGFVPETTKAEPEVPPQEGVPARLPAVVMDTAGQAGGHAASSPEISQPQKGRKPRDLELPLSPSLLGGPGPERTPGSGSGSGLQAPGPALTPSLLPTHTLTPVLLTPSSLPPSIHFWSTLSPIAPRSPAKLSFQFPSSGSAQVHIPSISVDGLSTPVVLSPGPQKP
Summary of the method: as §1

[3] = biological target: T3, GABPA (Homo sapiens, UniProt Q06546 1-454); settings: protein: recombinant; tags: N-terminal GST; dsDNA, one strand shown
T3 sequence: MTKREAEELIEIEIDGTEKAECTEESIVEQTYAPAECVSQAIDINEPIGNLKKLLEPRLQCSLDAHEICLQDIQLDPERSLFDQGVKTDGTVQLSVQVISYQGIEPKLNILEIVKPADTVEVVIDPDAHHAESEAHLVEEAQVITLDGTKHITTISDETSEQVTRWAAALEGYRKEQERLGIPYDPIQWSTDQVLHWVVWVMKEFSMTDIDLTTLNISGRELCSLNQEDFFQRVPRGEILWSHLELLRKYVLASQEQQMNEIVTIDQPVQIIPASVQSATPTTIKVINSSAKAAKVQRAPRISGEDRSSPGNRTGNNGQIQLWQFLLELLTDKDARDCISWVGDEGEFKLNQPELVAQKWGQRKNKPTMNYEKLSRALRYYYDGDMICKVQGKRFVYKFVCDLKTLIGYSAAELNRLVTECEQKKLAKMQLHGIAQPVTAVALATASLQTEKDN
Summary of the method: as §1

[4] = biological target: T4, ERG (Homo sapiens, UniProt P11308 1-479); settings: protein: recombinant; tags: N-terminal GST; dsDNA, one strand shown
T4 sequence: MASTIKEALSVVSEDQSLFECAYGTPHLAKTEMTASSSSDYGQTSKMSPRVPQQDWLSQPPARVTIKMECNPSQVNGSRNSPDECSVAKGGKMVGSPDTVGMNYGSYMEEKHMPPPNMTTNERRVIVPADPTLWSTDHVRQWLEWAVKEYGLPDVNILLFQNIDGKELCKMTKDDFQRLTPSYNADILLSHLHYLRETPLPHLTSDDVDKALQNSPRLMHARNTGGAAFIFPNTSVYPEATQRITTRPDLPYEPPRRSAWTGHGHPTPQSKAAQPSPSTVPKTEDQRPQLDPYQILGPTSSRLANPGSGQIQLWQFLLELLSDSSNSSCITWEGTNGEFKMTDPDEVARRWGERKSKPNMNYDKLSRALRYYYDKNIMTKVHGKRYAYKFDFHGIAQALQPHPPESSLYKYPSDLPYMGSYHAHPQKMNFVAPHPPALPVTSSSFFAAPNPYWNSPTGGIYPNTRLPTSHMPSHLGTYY
Summary of the method: as §1

[5] = biological target: ELF1 (Homo sapiens, UniProt P32519 1-619); settings: protein: recombinant; tags: N-terminal GST; dsDNA, one strand shown
Summary of the method: as §1

[6] = biological target: T5, EHF (Homo sapiens, UniProt Q9NZC4 1-300); settings: protein: recombinant; tags: N-terminal GST; dsDNA, one strand shown
T5 sequence: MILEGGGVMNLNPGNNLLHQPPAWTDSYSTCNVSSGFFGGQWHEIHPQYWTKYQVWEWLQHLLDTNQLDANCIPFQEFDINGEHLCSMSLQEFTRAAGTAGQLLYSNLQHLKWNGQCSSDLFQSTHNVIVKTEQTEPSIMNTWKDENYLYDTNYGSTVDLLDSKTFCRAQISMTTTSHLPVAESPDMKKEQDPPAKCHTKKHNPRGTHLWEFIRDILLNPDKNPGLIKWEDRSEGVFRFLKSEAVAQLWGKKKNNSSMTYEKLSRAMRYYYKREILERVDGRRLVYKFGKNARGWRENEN
Summary of the method: as §1

[7] = biological target: SPI1 (Homo sapiens, UniProt P17947 1-270); settings: protein: recombinant; tags: N-terminal GST; dsDNA, one strand shown
Summary of the method: as §1

[8] = biological target: SPIB (Homo sapiens, UniProt Q01892 1-262); settings: protein: recombinant; tags: N-terminal GST; dsDNA, one strand shown
Summary of the method: as §1

[9] = biological target: T6, ELK3 (Homo sapiens, UniProt P41970 1-407); settings: protein: recombinant; tags: N-terminal GST; dsDNA, one strand shown
T6 sequence: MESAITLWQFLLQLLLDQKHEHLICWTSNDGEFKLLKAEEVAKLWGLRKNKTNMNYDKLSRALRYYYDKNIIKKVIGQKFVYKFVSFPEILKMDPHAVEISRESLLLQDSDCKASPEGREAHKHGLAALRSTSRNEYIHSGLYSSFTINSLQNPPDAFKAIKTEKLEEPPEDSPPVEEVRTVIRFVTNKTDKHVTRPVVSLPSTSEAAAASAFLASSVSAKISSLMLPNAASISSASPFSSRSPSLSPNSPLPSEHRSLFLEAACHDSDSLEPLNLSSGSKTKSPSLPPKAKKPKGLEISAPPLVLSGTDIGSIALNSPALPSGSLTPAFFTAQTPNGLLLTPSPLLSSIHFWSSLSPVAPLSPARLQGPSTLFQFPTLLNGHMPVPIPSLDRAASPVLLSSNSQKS
Summary of the method: as §1

[10] = biological target: T7, FEV (Homo sapiens, UniProt Q99581 1-238); settings: protein: recombinant; tags: N-terminal GST; dsDNA, one strand shown
T7 sequence: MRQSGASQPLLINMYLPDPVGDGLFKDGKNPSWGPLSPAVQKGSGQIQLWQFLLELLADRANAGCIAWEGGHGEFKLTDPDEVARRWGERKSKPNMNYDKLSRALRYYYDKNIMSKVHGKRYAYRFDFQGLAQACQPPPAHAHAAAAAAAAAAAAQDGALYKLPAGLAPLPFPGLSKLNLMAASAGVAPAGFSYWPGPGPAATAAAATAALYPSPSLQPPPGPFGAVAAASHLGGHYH
Summary of the method: as §1

[11] = biological target: ETV5 (Homo sapiens, UniProt P41161 1-510); settings: protein: recombinant; tags: N-terminal GST; dsDNA, one strand shown
Summary of the method: as §1

[12] = biological target: HSF1 (Homo sapiens, UniProt Q00613 1-529); settings: protein: recombinant; tags: N-terminal GST; chain copies: 3; dsDNA, one strand shown
Summary of the method: as §1

[13] = biological target: T8, SPIC (Homo sapiens, UniProt Q8N5J4 1-248); settings: protein: recombinant; tags: N-terminal GST; dsDNA, one strand shown
T8 sequence: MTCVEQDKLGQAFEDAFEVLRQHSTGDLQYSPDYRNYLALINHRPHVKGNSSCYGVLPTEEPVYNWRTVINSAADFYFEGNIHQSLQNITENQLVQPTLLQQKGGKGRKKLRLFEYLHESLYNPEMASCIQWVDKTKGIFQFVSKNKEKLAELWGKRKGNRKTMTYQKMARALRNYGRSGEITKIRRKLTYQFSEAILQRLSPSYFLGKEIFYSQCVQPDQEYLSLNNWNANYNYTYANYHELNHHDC
Summary of the method: as §1

[14] = biological target: ELF4 (Homo sapiens, UniProt Q99607 1-663); settings: protein: recombinant; tags: N-terminal GST; dsDNA, one strand shown
Summary of the method: as §1

[15] = biological target: T9, ELK4 (Homo sapiens, UniProt P28324-2 1-405); settings: protein: recombinant; tags: N-terminal GST; dsDNA, one strand shown
T9 sequence: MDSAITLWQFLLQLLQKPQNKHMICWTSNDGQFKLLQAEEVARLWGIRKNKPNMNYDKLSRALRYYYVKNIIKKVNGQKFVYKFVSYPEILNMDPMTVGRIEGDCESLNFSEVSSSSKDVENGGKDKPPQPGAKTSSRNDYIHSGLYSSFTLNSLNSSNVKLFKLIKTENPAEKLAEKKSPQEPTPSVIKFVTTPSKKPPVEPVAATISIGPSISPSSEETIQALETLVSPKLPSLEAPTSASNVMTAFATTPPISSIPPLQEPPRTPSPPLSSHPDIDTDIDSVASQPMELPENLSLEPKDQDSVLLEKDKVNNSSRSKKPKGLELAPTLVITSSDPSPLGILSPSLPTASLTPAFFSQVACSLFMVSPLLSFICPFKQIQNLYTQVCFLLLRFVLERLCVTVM
Summary of the method: as §1

[16] = biological target: T10, ETV2 (Homo sapiens, UniProt O00321 1-342); settings: protein: recombinant; tags: N-terminal GST; dsDNA, one strand shown
T10 sequence: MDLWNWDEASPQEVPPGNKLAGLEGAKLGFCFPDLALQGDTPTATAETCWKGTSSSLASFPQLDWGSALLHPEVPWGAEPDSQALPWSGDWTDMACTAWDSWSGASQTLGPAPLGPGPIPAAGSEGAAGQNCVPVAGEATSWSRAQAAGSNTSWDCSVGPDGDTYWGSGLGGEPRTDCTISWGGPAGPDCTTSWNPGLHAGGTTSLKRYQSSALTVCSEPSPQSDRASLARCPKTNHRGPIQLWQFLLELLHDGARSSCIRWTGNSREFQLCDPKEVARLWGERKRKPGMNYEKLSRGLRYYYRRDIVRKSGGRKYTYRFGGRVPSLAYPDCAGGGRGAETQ
Summary of the method: as §1

[17] = biological target: T11, ELF3 (Homo sapiens, UniProt P78545 1-371); settings: protein: recombinant; tags: N-terminal GST; dsDNA, one strand shown
T11 sequence: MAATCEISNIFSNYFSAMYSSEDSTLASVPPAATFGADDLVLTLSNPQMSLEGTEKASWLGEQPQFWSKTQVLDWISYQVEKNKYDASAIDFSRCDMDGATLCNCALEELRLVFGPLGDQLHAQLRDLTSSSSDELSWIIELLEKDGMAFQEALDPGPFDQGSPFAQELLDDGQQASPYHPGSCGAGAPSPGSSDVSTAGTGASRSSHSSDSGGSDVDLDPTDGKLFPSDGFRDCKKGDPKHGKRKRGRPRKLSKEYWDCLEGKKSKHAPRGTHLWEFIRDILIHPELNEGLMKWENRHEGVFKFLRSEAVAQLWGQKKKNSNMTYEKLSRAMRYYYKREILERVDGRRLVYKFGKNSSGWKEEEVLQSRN
Summary of the method: as §1

[18] = biological target: CRX (Homo sapiens, UniProt O43186 1-299); settings: protein: recombinant; tags: N-terminal GST; dsDNA, one strand shown
Summary of the method: as §1

[19] = biological target: ETV1 (Homo sapiens, UniProt P50549 1-477); settings: protein: recombinant; tags: N-terminal GST; dsDNA, one strand shown
Summary of the method: as §1

Sequence of ELF4 (Q99607 whole entry): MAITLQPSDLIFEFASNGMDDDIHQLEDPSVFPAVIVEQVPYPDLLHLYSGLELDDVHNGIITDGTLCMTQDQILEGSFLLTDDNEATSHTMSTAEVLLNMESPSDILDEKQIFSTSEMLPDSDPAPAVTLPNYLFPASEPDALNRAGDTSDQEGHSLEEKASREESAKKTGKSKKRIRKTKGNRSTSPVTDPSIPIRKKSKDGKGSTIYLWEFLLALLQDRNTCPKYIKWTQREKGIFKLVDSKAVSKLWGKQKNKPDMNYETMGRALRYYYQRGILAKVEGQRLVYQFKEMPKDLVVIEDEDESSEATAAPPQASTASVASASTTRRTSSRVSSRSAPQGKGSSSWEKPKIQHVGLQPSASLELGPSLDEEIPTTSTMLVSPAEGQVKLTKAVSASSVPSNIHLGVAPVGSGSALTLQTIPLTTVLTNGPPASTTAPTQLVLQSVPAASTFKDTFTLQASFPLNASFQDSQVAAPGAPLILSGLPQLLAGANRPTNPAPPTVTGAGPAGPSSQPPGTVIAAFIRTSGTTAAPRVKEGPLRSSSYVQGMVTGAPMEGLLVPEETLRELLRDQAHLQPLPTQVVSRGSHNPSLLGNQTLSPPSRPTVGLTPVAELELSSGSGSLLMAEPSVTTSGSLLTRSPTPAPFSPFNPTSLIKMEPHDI
Sequence of ELF1 (P32519 whole entry): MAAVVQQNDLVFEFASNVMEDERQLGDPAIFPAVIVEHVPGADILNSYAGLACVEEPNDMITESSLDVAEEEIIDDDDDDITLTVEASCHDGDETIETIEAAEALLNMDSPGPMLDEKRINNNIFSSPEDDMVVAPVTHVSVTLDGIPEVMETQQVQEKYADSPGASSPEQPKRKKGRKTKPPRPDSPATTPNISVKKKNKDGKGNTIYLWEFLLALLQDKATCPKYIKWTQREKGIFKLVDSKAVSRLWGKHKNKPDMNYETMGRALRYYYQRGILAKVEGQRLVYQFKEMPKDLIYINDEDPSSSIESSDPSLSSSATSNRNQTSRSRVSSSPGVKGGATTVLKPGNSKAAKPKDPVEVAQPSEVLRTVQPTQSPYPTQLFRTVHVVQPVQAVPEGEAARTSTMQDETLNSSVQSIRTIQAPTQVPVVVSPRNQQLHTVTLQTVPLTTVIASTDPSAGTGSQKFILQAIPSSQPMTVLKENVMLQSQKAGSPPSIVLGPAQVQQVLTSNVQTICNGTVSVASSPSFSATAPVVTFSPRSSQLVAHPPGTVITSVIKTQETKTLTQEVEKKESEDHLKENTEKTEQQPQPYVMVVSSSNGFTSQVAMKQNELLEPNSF
Sequence of ETV5 (P41161 whole entry): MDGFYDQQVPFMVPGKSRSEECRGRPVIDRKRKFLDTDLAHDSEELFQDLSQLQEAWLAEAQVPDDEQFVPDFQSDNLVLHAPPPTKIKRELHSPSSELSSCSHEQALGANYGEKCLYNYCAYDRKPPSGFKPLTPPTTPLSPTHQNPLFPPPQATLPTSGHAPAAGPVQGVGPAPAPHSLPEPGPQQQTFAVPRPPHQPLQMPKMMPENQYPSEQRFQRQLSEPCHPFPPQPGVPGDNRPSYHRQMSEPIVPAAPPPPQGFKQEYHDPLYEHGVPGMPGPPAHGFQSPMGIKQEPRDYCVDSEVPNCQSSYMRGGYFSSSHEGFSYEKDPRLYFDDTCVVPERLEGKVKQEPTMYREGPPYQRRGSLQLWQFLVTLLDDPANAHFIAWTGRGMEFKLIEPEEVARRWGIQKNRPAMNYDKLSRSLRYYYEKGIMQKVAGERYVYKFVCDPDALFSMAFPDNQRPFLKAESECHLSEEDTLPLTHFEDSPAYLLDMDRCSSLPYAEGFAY
Sequence of SPIB (Q01892 whole entry): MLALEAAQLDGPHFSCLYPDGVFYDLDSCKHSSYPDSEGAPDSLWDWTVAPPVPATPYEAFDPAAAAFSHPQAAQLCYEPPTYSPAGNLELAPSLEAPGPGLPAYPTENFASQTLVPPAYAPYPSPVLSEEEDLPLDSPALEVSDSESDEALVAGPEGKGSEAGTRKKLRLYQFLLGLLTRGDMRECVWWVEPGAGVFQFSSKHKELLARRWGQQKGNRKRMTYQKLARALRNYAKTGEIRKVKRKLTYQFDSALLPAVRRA
Sequence of ETV1 (P50549 whole entry): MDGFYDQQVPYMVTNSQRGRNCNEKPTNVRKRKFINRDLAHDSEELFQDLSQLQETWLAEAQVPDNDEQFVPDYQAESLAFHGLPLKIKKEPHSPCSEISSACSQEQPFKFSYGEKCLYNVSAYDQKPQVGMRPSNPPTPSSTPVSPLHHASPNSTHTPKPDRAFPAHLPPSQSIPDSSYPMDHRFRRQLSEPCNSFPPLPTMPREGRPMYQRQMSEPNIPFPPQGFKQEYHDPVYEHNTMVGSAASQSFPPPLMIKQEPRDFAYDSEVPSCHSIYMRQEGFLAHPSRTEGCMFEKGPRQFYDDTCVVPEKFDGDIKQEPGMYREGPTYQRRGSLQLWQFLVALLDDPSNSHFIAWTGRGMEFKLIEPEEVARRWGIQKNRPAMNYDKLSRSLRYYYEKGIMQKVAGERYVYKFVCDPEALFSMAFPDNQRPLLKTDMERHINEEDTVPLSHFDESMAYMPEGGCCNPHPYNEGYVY
Sequence of HSF1 (Q00613 whole entry): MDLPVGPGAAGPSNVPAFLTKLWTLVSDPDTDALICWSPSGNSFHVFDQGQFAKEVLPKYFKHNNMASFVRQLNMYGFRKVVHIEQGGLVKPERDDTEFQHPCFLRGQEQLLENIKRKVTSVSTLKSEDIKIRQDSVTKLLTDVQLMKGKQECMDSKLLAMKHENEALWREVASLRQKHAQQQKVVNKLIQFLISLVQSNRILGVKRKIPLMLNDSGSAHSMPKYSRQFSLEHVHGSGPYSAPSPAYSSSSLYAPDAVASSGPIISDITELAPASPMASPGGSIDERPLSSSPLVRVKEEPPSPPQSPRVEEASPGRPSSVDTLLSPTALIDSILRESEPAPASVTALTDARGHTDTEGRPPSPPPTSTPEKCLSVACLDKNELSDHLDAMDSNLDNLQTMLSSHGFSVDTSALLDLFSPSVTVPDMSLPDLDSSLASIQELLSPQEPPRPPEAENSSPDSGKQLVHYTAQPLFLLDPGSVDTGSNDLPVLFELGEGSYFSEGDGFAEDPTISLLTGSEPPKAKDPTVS
Sequence of CRX (O43186 whole entry): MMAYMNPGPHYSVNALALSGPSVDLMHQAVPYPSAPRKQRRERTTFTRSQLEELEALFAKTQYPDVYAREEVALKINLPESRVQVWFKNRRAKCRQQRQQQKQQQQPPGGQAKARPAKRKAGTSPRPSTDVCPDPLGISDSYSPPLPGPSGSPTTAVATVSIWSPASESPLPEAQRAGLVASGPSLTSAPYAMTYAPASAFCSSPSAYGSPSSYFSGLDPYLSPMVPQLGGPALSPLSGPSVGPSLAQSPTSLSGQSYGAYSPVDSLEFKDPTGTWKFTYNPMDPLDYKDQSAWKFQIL

In the case of TATGGC, the binding signal [1] is reported as 1.19 fold enrichment (6-mer frequency, TF over GST control), the binding signal [2] is reported as 1.29 fold enrichment (6-mer frequency, TF over GST control) and the binding signal [3] is reported as 1.26 fold enrichment (6-mer frequency, TF over GST control). The binding signal [4] was 1.27 fold enrichment (6-mer frequency, TF over GST control), the binding signal [5] was 1.24 fold enrichment (6-mer frequency, TF over GST control) and the binding signal [6] was 1.1 fold enrichment (6-mer frequency, TF over GST control). For the same sequence, the binding signal [7] was 1.12 fold enrichment (6-mer frequency, TF over GST control), the binding signal [8] was 1.18 fold enrichment (6-mer frequency, TF over GST control) and the binding signal [9] was 1.16 fold enrichment (6-mer frequency, TF over GST control). For the same sequence, the binding signal [10] was 1.36 fold enrichment (6-mer frequency, TF over GST control), the binding signal [11] was 1.33 fold enrichment (6-mer frequency, TF over GST control) and the binding signal [12] was 1.2 fold enrichment (6-mer frequency, TF over GST control). For the same sequence, the binding signal [13] was 1.17 fold enrichment (6-mer frequency, TF over GST control), the binding signal [14] was 1.2 fold enrichment (6-mer frequency, TF over GST control) and the binding signal [15] was 1.2 fold enrichment (6-mer frequency, TF over GST control). The binding signal [16] was 1.41 fold enrichment (6-mer frequency, TF over GST control), the binding signal [17] was 1.29 fold enrichment (6-mer frequency, TF over GST control) and the binding signal [18] was 1.34 fold enrichment (6-mer frequency, TF over GST control). For the same sequence, the binding signal [19] was 1.25 fold enrichment (6-mer frequency, TF over GST control).
